Here are results for seven molecules from ChEMBL document CHEMBL2218924, “A broad activity screen in support of a chemogenomic map for kinase signalling research and drug discovery” (Biochem J, 2013).

Assay [1] concerns the target Homeodomain-interacting protein kinase 3 (Homo sapiens) (UniProt Q9H422). The note with it: at 10 µM.
Assay [2] deals with T1, Serine/threonine-protein kinase haspin (Homo sapiens) (UniProt Q8TF76).
T1 sequence (whole entry): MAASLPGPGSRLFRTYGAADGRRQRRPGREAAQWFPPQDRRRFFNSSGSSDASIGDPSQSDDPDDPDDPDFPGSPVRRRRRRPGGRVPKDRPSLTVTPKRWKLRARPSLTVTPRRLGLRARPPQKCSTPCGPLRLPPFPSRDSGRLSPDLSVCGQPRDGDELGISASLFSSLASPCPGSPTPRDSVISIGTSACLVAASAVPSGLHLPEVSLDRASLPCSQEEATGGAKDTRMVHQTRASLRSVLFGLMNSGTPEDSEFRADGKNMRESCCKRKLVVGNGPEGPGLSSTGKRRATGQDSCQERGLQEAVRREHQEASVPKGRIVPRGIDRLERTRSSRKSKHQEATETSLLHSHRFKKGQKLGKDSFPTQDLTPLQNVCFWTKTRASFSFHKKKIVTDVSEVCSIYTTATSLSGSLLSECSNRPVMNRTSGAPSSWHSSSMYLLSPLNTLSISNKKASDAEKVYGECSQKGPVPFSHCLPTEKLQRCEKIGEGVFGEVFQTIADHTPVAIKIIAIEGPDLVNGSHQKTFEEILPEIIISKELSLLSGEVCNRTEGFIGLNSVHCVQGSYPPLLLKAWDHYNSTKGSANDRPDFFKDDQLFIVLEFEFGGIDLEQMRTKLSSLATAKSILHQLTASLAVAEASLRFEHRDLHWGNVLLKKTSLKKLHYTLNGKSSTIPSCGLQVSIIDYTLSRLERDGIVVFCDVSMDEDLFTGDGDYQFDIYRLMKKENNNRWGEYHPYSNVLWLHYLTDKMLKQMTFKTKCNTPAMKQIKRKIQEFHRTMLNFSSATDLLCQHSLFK
The note with it: at 1 µM.

The target in assay [3] is T1, Serine/threonine-protein kinase haspin (Homo sapiens). The note with it: at 10 µM.
Assay [4] addresses Tyrosine-protein kinase HCK (Homo sapiens) (UniProt P08631). The settings on record: at 1 µM.
Assay [5] shares this target. The note with it: at 10 µM.
Assay [6] shares this target. The settings on record: at 1 µM. The source holds these as a separate data set.
Assay [7] has the same target. The note with it: at 10 µM. The source holds these as a separate data set.
In assay [8] the target is Insulin-like growth factor 1 receptor (Homo sapiens) (UniProt P08069). The note with it: at 1 µM.
Assay [9] concerns the target T2, Serine/threonine-protein kinase D1 (Homo sapiens) (UniProt Q15139).
T2 sequence (whole entry): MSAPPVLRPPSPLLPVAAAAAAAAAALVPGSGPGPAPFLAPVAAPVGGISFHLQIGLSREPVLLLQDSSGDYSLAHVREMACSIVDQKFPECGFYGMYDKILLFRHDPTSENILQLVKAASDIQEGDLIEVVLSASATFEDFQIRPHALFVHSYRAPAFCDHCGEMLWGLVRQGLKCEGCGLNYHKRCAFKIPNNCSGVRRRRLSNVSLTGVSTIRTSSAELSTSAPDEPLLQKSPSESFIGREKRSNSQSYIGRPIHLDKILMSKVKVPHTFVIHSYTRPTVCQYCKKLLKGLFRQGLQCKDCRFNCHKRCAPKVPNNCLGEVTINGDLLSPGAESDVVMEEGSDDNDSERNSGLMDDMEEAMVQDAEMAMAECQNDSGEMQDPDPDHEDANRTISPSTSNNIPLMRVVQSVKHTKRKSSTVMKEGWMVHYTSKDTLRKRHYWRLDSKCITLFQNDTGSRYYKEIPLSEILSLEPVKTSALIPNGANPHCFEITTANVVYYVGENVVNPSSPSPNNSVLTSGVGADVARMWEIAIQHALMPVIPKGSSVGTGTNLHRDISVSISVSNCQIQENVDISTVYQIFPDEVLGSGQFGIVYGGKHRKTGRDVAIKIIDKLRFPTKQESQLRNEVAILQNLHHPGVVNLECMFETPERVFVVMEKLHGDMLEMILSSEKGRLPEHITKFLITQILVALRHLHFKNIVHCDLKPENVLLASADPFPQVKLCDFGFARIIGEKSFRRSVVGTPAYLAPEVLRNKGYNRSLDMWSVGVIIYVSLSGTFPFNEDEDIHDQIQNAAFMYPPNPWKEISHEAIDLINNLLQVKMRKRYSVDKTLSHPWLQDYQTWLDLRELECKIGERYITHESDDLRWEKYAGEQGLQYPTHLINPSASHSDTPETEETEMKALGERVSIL
The settings on record: at 1 µM.

Assay [10] has as its target T2, Serine/threonine-protein kinase D1 (Homo sapiens). The settings on record: at 10 µM.
Assay [11] has as its target T3, Serine/threonine-protein kinase D2 (Homo sapiens) (UniProt Q9BZL6).
T3 sequence (whole entry): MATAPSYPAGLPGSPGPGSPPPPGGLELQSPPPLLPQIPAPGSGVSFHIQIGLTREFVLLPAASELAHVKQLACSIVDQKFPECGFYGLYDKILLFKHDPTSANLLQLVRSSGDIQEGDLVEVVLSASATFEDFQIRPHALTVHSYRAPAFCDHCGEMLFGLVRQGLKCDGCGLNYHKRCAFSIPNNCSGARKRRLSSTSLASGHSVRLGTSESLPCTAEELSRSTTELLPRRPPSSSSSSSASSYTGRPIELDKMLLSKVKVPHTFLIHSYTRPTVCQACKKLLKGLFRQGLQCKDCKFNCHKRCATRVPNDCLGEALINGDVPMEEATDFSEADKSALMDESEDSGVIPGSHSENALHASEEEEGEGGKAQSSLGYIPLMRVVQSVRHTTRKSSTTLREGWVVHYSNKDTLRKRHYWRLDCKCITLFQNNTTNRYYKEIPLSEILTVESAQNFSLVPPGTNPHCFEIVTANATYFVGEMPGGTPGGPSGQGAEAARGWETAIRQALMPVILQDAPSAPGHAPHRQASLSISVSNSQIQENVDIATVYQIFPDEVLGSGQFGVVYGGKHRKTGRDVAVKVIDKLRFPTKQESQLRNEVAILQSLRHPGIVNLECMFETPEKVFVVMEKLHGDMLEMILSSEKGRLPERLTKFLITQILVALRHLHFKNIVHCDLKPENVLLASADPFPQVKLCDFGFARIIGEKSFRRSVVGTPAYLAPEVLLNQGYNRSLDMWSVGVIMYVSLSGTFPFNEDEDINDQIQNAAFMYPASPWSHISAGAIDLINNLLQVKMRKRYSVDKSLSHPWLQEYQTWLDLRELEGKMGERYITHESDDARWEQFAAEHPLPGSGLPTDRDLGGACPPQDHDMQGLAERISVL
The settings on record: at 1 µM.

The target of assay [12] is T3, Serine/threonine-protein kinase D2 (Homo sapiens). The settings on record: at 10 µM.
The target of assay [13] is Insulin-like growth factor 1 receptor (Homo sapiens) (UniProt P08069). The settings on record: at 10 µM.
Assay [14] has as its target Protein kinase C eta type (Homo sapiens) (UniProt P24723). The settings on record: at 1 µM.
The target is the same in assay [15]. The settings on record: at 10 µM.
In assay [16] the target is T4, Protein kinase C iota type (Homo sapiens) (UniProt P41743).
T4 sequence (whole entry): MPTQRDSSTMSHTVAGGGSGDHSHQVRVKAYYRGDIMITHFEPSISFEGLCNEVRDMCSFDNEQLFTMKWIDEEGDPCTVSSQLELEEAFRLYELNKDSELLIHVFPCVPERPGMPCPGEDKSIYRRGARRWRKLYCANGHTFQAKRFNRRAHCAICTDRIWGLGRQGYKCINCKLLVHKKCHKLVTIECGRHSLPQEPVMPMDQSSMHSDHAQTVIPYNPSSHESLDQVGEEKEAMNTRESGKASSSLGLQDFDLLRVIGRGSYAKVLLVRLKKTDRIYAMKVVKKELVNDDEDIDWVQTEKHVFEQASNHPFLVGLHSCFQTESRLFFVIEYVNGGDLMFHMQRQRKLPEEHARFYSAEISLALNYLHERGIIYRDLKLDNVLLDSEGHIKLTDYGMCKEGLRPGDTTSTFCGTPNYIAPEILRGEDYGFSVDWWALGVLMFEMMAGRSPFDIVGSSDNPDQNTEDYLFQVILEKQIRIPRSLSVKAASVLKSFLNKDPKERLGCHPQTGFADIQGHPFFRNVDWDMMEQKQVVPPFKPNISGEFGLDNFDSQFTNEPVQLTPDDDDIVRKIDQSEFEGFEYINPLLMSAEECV
The settings on record: at 1 µM.

Assay [17] deals with T4, Protein kinase C iota type (Homo sapiens). The note with it: at 10 µM.
In assay [18] the target is Protein kinase C theta type (Homo sapiens) (UniProt Q04759). The settings on record: at 1 µM.
Assay [19] shares this target. The settings on record: at 10 µM.
The target of assay [20] is T5, Protein kinase C zeta type (Homo sapiens) (UniProt Q05513).
T5 sequence (whole entry): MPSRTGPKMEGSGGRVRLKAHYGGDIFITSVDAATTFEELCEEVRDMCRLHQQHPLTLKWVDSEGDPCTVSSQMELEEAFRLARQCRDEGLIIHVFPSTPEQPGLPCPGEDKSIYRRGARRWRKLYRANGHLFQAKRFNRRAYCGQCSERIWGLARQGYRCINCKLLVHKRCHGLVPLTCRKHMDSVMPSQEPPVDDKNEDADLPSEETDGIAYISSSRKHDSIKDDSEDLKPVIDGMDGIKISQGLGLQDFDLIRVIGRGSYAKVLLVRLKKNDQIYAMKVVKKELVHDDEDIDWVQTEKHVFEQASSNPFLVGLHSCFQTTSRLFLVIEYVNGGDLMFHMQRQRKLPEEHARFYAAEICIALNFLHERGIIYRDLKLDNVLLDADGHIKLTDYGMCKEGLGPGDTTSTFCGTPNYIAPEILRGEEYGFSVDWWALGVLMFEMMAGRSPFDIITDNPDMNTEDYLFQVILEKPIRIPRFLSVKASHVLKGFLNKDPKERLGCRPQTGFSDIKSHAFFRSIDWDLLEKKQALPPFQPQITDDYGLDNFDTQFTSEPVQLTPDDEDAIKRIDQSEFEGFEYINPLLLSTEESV
The settings on record: at 10 µM.

Sequence of Tyrosine-protein kinase HCK (Homo sapiens) (P08631 2-526 limits assumed): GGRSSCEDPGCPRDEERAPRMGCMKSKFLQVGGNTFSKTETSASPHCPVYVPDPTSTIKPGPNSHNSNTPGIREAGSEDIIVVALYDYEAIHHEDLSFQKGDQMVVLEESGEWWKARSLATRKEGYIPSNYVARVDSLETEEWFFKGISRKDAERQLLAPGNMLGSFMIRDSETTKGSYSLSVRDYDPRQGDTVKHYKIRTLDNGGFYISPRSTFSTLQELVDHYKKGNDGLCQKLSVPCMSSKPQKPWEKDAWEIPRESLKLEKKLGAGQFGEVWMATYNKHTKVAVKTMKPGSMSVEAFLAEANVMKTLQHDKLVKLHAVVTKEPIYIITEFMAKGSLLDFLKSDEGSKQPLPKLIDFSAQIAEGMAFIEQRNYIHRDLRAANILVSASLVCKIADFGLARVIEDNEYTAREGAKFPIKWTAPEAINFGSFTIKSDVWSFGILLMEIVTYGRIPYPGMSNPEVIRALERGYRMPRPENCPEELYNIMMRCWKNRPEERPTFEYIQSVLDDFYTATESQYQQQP
Sequence of Protein kinase C eta type (Homo sapiens) (P24723 whole entry): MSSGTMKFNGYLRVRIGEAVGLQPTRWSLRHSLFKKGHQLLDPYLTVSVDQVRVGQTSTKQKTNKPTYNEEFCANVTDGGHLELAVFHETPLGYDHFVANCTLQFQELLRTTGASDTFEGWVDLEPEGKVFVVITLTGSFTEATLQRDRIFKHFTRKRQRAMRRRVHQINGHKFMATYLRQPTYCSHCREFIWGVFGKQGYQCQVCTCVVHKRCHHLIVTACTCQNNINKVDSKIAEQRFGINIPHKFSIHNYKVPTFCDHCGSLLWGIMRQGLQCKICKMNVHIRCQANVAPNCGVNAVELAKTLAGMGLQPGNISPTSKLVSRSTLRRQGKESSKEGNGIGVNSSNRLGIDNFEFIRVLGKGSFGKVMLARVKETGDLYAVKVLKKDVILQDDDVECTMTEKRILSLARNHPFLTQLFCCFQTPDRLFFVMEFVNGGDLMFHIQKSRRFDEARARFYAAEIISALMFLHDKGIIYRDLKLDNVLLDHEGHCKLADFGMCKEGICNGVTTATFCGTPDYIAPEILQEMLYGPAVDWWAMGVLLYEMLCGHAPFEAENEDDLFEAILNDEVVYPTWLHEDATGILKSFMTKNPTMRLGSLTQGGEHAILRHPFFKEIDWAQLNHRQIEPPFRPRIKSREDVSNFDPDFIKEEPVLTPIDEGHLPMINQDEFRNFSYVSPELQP
Sequence of Protein kinase C theta type (Homo sapiens) (Q04759 whole entry, looked up): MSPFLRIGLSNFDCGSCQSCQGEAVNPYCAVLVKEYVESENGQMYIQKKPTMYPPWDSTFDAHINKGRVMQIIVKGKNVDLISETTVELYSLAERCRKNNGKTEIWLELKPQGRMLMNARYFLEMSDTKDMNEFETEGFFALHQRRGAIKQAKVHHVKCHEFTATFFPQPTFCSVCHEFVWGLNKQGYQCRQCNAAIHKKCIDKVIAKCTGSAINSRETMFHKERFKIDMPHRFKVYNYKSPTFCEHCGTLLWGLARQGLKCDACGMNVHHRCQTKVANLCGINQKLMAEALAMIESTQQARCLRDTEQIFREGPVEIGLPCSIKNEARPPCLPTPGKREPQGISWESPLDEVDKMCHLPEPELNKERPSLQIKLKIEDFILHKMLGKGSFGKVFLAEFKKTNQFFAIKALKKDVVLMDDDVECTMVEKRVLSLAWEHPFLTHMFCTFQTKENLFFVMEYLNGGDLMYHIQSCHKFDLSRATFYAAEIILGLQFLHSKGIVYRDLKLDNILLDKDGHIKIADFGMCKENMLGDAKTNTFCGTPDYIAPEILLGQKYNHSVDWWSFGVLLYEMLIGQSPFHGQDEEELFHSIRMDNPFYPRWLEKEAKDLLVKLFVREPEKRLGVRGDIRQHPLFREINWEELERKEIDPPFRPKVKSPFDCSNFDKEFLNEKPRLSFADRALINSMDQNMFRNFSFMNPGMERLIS
Sequence of Homeodomain-interacting protein kinase 3 (Homo sapiens) (Q9H422 whole entry, looked up): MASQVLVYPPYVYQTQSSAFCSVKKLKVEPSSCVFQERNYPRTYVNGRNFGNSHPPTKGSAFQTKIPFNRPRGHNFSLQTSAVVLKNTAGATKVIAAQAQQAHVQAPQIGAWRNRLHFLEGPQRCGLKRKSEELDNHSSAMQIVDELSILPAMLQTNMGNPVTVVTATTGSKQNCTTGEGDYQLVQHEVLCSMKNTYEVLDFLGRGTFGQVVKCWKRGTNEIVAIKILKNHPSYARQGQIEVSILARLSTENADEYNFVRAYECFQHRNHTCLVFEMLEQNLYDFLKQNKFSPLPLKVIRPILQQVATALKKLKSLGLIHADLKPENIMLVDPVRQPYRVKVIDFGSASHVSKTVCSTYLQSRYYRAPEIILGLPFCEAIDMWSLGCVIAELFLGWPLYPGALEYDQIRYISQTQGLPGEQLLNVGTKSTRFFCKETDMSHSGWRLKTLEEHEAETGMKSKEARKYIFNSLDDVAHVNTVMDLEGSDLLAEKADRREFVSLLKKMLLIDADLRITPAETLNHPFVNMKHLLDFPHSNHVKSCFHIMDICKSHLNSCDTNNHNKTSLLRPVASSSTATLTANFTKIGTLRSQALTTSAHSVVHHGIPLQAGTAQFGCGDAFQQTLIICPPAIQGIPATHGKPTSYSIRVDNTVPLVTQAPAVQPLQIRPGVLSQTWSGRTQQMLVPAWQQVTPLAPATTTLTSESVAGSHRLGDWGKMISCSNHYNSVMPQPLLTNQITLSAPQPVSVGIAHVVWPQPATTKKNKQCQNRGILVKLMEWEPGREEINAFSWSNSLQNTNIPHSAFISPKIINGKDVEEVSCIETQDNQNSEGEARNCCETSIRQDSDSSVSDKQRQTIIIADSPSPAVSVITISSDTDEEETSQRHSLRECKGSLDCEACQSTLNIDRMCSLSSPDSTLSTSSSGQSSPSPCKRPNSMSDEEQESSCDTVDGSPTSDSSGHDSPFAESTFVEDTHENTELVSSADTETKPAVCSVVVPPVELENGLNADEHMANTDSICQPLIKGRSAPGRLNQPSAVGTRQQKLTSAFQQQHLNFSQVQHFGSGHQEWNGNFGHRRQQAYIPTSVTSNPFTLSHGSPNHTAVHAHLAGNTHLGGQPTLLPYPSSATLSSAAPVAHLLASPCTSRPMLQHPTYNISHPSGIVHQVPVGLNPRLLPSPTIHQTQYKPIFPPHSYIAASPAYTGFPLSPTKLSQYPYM
Sequence of Insulin-like growth factor 1 receptor (Homo sapiens) (P08069 31-736 limits assumed): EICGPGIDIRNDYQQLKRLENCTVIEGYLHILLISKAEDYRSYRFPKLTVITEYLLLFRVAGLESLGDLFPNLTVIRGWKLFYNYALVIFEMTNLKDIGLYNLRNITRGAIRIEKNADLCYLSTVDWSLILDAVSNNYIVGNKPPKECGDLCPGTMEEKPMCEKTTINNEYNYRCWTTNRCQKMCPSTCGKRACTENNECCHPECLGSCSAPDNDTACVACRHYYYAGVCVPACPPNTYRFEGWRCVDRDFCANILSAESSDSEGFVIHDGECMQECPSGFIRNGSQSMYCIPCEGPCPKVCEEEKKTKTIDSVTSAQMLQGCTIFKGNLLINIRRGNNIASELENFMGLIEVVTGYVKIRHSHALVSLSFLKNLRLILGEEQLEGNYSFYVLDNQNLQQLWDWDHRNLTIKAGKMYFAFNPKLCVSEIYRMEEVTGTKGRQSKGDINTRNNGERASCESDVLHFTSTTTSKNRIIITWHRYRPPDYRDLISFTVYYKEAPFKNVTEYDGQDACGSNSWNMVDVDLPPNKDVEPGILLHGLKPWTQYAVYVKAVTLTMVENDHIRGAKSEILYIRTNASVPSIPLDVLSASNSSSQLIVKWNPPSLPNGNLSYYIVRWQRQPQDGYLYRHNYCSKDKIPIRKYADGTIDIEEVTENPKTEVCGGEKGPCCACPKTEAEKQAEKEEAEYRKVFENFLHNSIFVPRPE
Sequence of Insulin-like growth factor 1 receptor (Homo sapiens) (P08069 741-1367 limits assumed): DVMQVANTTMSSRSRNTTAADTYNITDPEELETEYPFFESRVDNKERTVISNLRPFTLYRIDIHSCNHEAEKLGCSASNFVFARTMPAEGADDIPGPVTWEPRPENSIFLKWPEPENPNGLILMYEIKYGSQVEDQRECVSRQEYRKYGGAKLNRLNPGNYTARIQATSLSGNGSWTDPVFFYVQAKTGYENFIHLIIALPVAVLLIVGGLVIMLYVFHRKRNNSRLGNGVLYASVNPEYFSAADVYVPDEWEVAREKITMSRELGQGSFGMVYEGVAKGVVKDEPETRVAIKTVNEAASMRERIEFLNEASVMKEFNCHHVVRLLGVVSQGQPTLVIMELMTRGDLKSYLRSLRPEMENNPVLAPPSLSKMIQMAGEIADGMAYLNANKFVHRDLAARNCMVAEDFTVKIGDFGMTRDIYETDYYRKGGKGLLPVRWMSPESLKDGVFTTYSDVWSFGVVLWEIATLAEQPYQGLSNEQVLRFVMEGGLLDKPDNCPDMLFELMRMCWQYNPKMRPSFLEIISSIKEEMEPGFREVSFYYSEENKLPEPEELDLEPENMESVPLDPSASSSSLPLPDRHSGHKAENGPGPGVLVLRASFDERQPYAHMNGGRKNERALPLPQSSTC

On to `CC(C)(C)c1nc2c3ccc(F)cc3c3c(=O)[nH]ccc3c2[nH]1`, for which the residual activity (as a rule, the signal under treatment as a percentage of the control signal) was 45% in assay [1]; 74% in assay [2]; 34% in assay [3]; 49% in assay [4]; 31% in assay [5]; 68% in assay [6]. Besides, the residual activity in assay [7] amounted to 60%; in assay [8], 119%; in assay [9], 8%; in [10] it was 16%; in [11], 40%; in [12] it was 22%.

Turning to `Nc1ncnc2c1cnn2-c1ccccc1`, the residual activity turned out to be 94% in assay [1]; 83% in assay [3]; 83% in [4]; 68% in assay [5]; 96% in [6]; 85% in assay [7]. The residual activity in assay [8] is 140%; in [13], 129%; in [14] it was 102%; in assay [15], 76%; in assay [16], 102% (inactive); in assay [17], 98%. The residual activity in assay [9] was 92%.

Take `CCCC(=O)Oc1ccc2[nH]c(C(=O)c3cc4ccccc4[nH]3)cc2c1`: the residual activity in assay [1] came to 98%; in [2] it was 106%; in assay [3] it was 99%; in [4], 70%; in assay [5], 36%; in assay [6], 98%. For the same molecule, the residual activity in assay [7] was 94%; in [8] it was 143%; in assay [13], 106%; in [14], 102%; in assay [15], 81%; in assay [18], 92%. Besides, the residual activity in assay [19] was 75%; in [16], 99% (inactive); in [9], 101%; in assay [10], 103%; in [11] it was 99%.

As for `O=C(O)/C=C/c1cc(Br)c(Br)c(Br)c1Br`, the residual activity in assay [1] stood at 54%; in assay [2], 79%; in [3] it was 71%; in [4], 59%; in [5] it was 48%; in assay [6] it was 107%. The residual activity in [7] stood at 106%; in assay [20], 88%; in [14] it was 100%; in assay [15] it was 79%; in assay [18] it was 100%; in assay [19], 90%. Moreover, the residual activity is 96% (inactive) in assay [16]; 100% in assay [17]; 109% in [9]; 64% in [10]; 102% in [11]; 97% in [12].

As to `O=C1NC(=O)C(c2cn(CCCO)c3ncccc23)=C1c1cnccn1`, the residual activity in assay [2] was 69%; in [3] it was 55%; in assay [4] it was 66%; in [5], 48%; in [6], 95%; in assay [7] it was 96%. Also, the residual activity in assay [8] came to 138%; in [13], 124%; in assay [15] it was 87%; in assay [18], 97%; in assay [19], 77%.

Regarding `COc1ccc(Cl)cc1NC(=O)Nc1cc(C)nc2ccccc12`, the residual activity came to 98% in [1]; 93% in assay [4]; 53% in assay [5]; 100% in assay [6]; 98% in assay [7]; 147% in assay [8]. Moreover, the residual activity is 89% in [18]; 92% in assay [19]; 88% (inactive) in [16]; 86% in assay [17]; 95% in assay [9]; 87% in [10].

Consider `N#C/C(=C1/Nc2ccccc2S1)c1ccnc(NCCc2cccnc2)n1`, for which the residual activity in assay [1] is 21%; in assay [2], 36%; in [3], -2%; in assay [4], 60%; in assay [5], 26%; in assay [6], 88%. Further, the residual activity in assay [7] stood at 68%; in assay [8], 143%; in [13] it was 72%; in assay [18] it was 95%; in [19], 72%; in [9] it was 73%. In addition, the residual activity in assay [10] came to 36%.
